Screening results (PubChem)
JMJD2A Tudor inh: qHTS Assay for Inhibitors of JMJD2A-Tudor Domain; Lysine-specific demethylase 4A (Homo sapiens), O75164; hit rate 4.4% among 390,000; Potency, µM (doses to about 114 µM), actives largely listed as inhibitors; AlphaScreen JMJD2A-Tudor / H3K4me3 peptide binding; AID 504339, 2011; note: nearly all actives have a fitted effect of over 50% in size
BAZ2B inh: qHTS Assay for Inhibitors of BAZ2B; Bromodomain adjacent to zinc finger domain protein 2B (Homo sapiens), Q9UIF8; AlphaScreen BAZ2B-H3K14Ac peptide displacement; Potency, µM (titrated, usually from 114 µM), hits mostly inhibitors; hit rate 4.4% among 360,000; AID 504333, 2011; note: nearly all actives have a fitted effect of over 60% in size
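BAZ2B (50 nM) with biotin-H3(5-23)K14Ac peptide (50 nM) in PBS pH 7.4, 0.01% Tween-20, preformed 30 min, then compound 30 min at room temperature; top concentration 110uM. AlphaScreen streptavidin donor/nickel chelate acceptor beads (10 ug/mL final), 20 min dark, signal read.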
GLS inhibitor: qHTS for Inhibitors of Glutaminase (GLS) | Glutaminase kidney isoform, mitochondrial (Homo sapiens), O94925 | GLS enzymatic activity, qHTS titration | Potency, µM (highest dose often 45.5 µM), usual class: inhibitors | hit rate 0.21% among 410,000
Target sequence (O94925 whole entry, looked up, canonical isoform): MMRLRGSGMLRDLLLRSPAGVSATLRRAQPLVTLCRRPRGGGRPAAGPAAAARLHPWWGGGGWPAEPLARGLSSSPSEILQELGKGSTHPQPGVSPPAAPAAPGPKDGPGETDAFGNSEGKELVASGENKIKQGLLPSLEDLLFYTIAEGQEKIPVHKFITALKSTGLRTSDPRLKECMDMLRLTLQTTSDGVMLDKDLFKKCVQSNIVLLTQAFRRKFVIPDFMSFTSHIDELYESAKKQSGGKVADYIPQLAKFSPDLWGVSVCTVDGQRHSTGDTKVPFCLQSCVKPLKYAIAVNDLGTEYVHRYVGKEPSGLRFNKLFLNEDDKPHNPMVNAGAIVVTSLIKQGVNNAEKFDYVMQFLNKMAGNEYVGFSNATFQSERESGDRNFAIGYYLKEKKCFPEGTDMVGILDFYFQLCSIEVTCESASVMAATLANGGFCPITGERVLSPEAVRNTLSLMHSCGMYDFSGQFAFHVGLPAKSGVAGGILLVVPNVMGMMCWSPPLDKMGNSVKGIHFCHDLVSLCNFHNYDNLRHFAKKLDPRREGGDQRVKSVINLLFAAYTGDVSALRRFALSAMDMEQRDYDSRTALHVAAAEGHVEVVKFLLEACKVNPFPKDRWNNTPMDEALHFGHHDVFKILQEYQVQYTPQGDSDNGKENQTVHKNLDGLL
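Assay buffer: 45 mM KH2PO4 pH 8.2, 0.02% Tween-20. hKGA acts on L-glutamine (1 mM solution added); product glutamate is reported by an oxidase/peroxidase Amplex Red coupling, with fluorescence taken at baseline and 30 min.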
HP1b chromo inh: HTS for Inhibitors of HP1-beta Chromodomain Interactions with Methylated Histone Tails; Chromobox protein homolog 1 (Homo sapiens), P83916; AlphaScreen HP1-beta / biotin-H3K9me3 peptide binding; Potency, µM (doses to about 114 µM), actives largely listed as inhibitors; hit rate 0.56% among 390,000; AID 540317, 2011; note: nearly all actives have a fitted effect of over 70% in size
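HP1-beta protein (50 nM final) preincubated 30 min at room temperature with biotinylated H3(1-18)K9me3 peptide (50 nM) in PBS pH 7.4, 0.01% Tween-20, then compound added for 30 min. AlphaScreen streptavidin donor/nickel chelate acceptor beads (10 ug/mL final), 30 min dark, luminescence read.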
G9a inh: qHTS Assay for Inhibitors of Histone Lysine Methyltransferase G9a. G9a H3K9 monomethylation, AlphaScreen, 2 h. Potency, µM (highest dose often 102 µM), actives largely listed as inhibitors. hit rate 8.8% among 350,000. AID 504332, 2011; note: nearly all actives have a fitted effect of over 75% in size
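Chemiluminescent proximity detection of H3K9 monomethylation, read after 10 min bead incubation in the dark. Reaction: 20 nM G9a, 500 nM biotin-H3K9 peptide, 20 uM SAM cofactor, 2 h, room temperature, following 15 min enzyme-compound preincubation.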
12-hLO cuvette: Cuvette-Based Assay for Inhibitors of 12-hLO (12-human lipoxygenase): 8HQ Series - Round 1. shares compounds with BAZ2B inh. purified 12-hLO, cuvette UV 234 nm product formation. Potency, µM, actives largely listed as inhibitors. hit rate 60% among 35. AID 2163, 2009;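 active = compounds that slowed 12-hLO product formation enough to yield a measured IC50 potency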
JMJD2E inh-1: Inhibitors of Human Jumonji Domain Containing 2E (JMJD2E): 8HQs - Round 1; shares compounds with BAZ2B inh; JMJD2E demethylase, FDH-coupled NADH fluorescence; hit rate 89% among 130; Potency, µM (top dose mostly 57 µM), most hits filed as inhibitors
JMJD2E inh-2: Confirmation qHTS Assay for Inhibitors of Human Jumonji Domain Containing 2E (JMJD2E); shares compounds with JMJD2A Tudor inh; Recombinant JMJD2E, FDH-coupled NADH fluorescence (FDH is formaldehyde dehydrogenase); Potency, µM (top dose mostly 56.8 µM), actives largely listed as inhibitors; hit rate 93% among 140
FDH counter: Counterscreen for JMJD2E Inhibitors: qHTS Assay for Inhibitors of Formaldehyde Dehydrogenase (FDH). shares compounds with JMJD2A Tudor inh. FDH enzyme assay, NADH fluorescence kinetic. Potency, µM (titrated, usually from 56.7 µM), hits mostly inhibitors. hit rate 10% among 140
JMJD2E MS inh: MALDI-TOF-MS Assay for Inhibitors of Human Jumonji Domain Containing 2E (JMJD2E); recombinant JMJD2E demethylation, MALDI-TOF-MS; Potency, µM, hits mostly inhibitors; hit rate 90% among 45; shares compounds with JMJD2A Tudor inh;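 active = compounds whose IC50 for blocking JMJD2E demethylation is below 100 µM; inconclusive = dose dependent effect but IC50 above 100 µM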
Of the large screens only hits and unclear results are named; the others gave an inactive call (follow-up assays come after a bar, where shown). Rows were chosen to be rich in hits. Some 10% of all compounds tested hit in one or more screens of this group. Unless noted, calls come from the whole dose curve; as a rule, active = well fitted curve in the direction sought with a large enough effect; inconclusive = small, poorly fitted or top-dose-only effect, or another doubt; inactive = no such curve, though single readings can be large; an effect the other way counts as inactive or inconclusive.

CN(C)C1CCN(Cc2cc(COCc3ccccc3)c3cccnc3c2O)C1 (centres undefined)	JMJD2A Tudor inh 32µM, BAZ2B inh 10µM | JMJD2E inh-1 11µM | JMJD2E inh-2 7.9µM | FDH counter inactive
CCC(=O)NC(c1cccc(C)c1)c1cc(Cl)c2cccnc2c1O (centres undefined)	none (no result: BAZ2B inh, GLS inhibitor, HP1b chromo inh, G9a inh) | 12-hLO cuvette inactive | JMJD2E inh-1 35µM | JMJD2E inh-2 35µM | FDH counter inactive
O=C(NC(=S)Nc1ccccc1O)c1cccnc1	none
COc1ccc(N2C(=S)N(C(=O)c3ccccc3)C(=Nc3ccccc3)C2=Nc2ccccc2)cc1	JMJD2A Tudor inh inconclusive (no result: BAZ2B inh, G9a inh)
Oc1cc(NCc2ccc(Cl)cc2)cc2cccnc12	none | JMJD2E inh-1 inactive | JMJD2E inh-2 inactive | FDH counter inactive | JMJD2E MS inh inconclusive
Oc1c(CN2CCCCC2)cc(COCc2ccccc2)c2cccnc12	JMJD2A Tudor inh 20µM, BAZ2B inh 6.3µM, G9a inh inconclusive | JMJD2E inh-1 4µM | JMJD2E inh-2 4µM | FDH counter inactive
Oc1cccc2cc(NCc3ccccc3F)cnc12	none (no result: JMJD2A Tudor inh, BAZ2B inh, GLS inhibitor, HP1b chromo inh, G9a inh) | JMJD2E inh-1 32µM | JMJD2E inh-2 20µM | FDH counter inactive
O=C(CCSc1nnc2ccc3ccccc3n12)Nc1ccc(F)cc1	BAZ2B inh inconclusive
NNC(=O)c1cccnc1Oc1ccccc1	none (no result: G9a inh)
CCC(=O)N1CCc2cc(CNS(=O)(=O)c3cc(OC)ccc3OC)ccc21	none
Oc1cccc2cc(CNc3ccccc3F)cnc12	none (no result: JMJD2A Tudor inh, BAZ2B inh, GLS inhibitor, HP1b chromo inh, G9a inh) | JMJD2E inh-1 inconclusive | JMJD2E inh-2 3.2µM | FDH counter inactive
CCC(=O)NC(c1cccs1)c1ccc2cccnc2c1O (centres undefined)	JMJD2A Tudor inh 79µM, BAZ2B inh 25µM (no result: G9a inh) | 12-hLO cuvette 3.4µM | JMJD2E inh-1 10µM | JMJD2E inh-2 10µM | FDH counter inactive
COc1ccc(CC(=O)Nc2ccc(-c3cn4ccccc4n3)cc2)cc1	none
O=C(N/C(=C/c1ccccc1Cl)C(=O)N1CCCC1)c1ccccc1	none
Oc1cc(NCc2ccc(F)cc2)cc2cccnc12	BAZ2B inh inconclusive | JMJD2E inh-1 36µM | JMJD2E inh-2 inconclusive | FDH counter inactive | JMJD2E MS inh 75
CC1CC(Nc2ccccc2)c2ccccc2N1C(=O)c1cccnc1 (centres undefined)	none
O=C(Nc1ccc2c(c1)OCO2)C1CCCCC1	G9a inh inconclusive
CN(C)CCCNc1cc(O)c2ncccc2c1	JMJD2A Tudor inh 35µM, BAZ2B inh 8.9µM, G9a inh inconclusive | JMJD2E inh-1 28µM | JMJD2E inh-2 28µM | FDH counter inactive | JMJD2E MS inh inconclusive
